Hits are enriched below; roughly 12% of the tested compounds scored in any of these assays.
Pf growth 48h – Primary qHTS for delayed death inhibitors of the malarial parasite plastid, 48 hour incubation | Potency, µM (series often up to 28.7 µM), for inactives: at the highest dose activity change, negative = inhibition, usual class: inhibitors | actives 5.9% (n = 310,000) | P. falciparum luciferase growth in erythrocytes, 48 h; also: potency is read from the fitted curve at half-maximal effect; % is scaled to controls: 0 for no effect and ±100 for the full control effect
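In quantitative HTS format, infected erythrocytes bearing luciferase-reporter parasites were treated for a single generation at 37 C. Luminescence after adding detection reagent served as the growth measure.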
AMA1-RON2 inh – qHTS for Inhibitors of AMA1-RON; Towards Development of Antimalarial Drug Lead: Primary Screen | Plasmodium falciparum AMA1 (3D7) - RON2 peptide interaction | AlphaScreen AMA1-biotinylated RON2 peptide binding | Potency, µM (doses to about 58.2 µM), without a hit: top-dose activity change, negative = inhibition, hits mostly inhibitors | actives 0.2% (n = 360,000) | AID 720542, 2013;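 also: potency is read from the fitted curve at half-maximal effect; 0% = vehicle wells and -100% = peptide control; nearly all actives have a fitted effect of over 45% in size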
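AMA1 (3D7) with his tag at 25 nM final met compounds first, then biotinylated RON2 peptide at 25 nM; detection used donor plus acceptor beads, 10 µg/mL apiece, read by AlphaScreen after 30 min at room temperature.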
HCV inhibitor – qHTS Assay for Inhibitors of Hepatitis C Virus (HCV). actives 3.4% (n = 340,000). Huh7.5.1 HCVcc-Cre infection, luciferase reporter, 44 h. Potency, µM (doses to about 41.8 µM), inactives show top-dose activity change, negative = inhibition, most hits filed as inhibitors. AID 651820, 2012; also: potency is read from the fitted curve at half-maximal effect; % is scaled to controls: 0 for no effect and ±100 for the full control effect
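A cell-based infection assay in which seeded cells (1,000 per well) receive test compound after 4 h, are inoculated with HCVcc-Cre at approximately 0.5 moi, and are incubated 44 h before luminescence detection.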
SARS PLpro yeast-1 – qHTS of Yeast-based Assay for SARS-CoV PLP; S. cerevisiae expressing SARS-CoV PLpro, growth rescue; AID 485353, 2010; Potency, µM (top dose mostly 32.9 µM), for inactives: at the top dose activity, positive = growth rescue, actives largely listed as activators; actives 0.19% (n = 330,000); calls by dose curve; also: potency is read from the fitted curve at half-maximal effect; 0% is about no effect; nearly all actives have a fitted effect of over 55% in size
NS1 function inh – qHTS Assay for Inhibitors of Influenza NS1 Protein Function. Potency, µM (titrated, usually from 46.1 µM), inactives show top-dose activity, positive = more growth. actives 0.4% (n = 270,000). AID 2326, 2010; calls by dose curve; also: potency is read from the fitted curve at half-maximal effect; actives are rising curves; nearly all actives have a fitted effect of over 50% in size
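In this qHTS, NS1 from influenza A is expressed in budding yeast, where it slows growth. Cells are switched from glucose to 2% galactose medium (pH 6.0, -URA), treated with compound, and growth recovery is read at OD600.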
Pf growth 96h – Primary qHTS for delayed death inhibitors of the malarial parasite plastid, 96 hour incubation | P. falciparum luciferase reporter growth, 96 h | actives 6.9% (n = 320,000) | AID 504834, 2011 | Potency, µM (top dose mostly 28.7 µM), for the others: top-dose activity change, negative = inhibition, usual class: inhibitors; also: potency is read from the fitted curve at half-maximal effect; % is scaled to controls: 0 for no effect and ±100 for the full control effect
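96 h incubation, 37 C, 5% CO2, of luciferase-reporter P. falciparum-infected RBCs (2% hematocrit, 0.05% parasitemia final) with test compounds; endpoint luminescence.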
SARS PLpro yeast-2 – qHTS of Yeast-based Assay for SARS-CoV PLP: Hit Validation | yeast expressing SARS-CoV PLpro, growth phenotype rescue | calls only | actives 19% (n = 1,000) | shares compounds with SARS PLpro yeast-1 | AID 652038, 2013; call rule not given here
HCV confirm – qHTS Assay for Inhibitors of Hepatitis C Virus (HCV): Confirmation Assay for Cherry-picked Compounds | shares compounds with HCV inhibitor | HCVcc-Cre infectious virus cell assay, luciferase, inhibition | Potency, µM (titrated, usually from 41.8 µM), for inactives: top-dose activity, negative = inhibition, hits mostly inhibitors | actives 78% (n = 640); also: potency is read from the fitted curve at half-maximal effect; nearly all actives have a fitted effect of over 80% in size
HCV cytotox – qHTS Assay for Inhibitors of Hepatitis C Virus (HCV): Cytotoxicity Counterscreen for Cherry-picked Compounds. shares compounds with HCV inhibitor. HCV host cell line cytotoxicity counterscreen. Potency, µM (top dose mostly 41.8 µM), for inactives: top-dose activity change, negative = cytotoxicity, actives largely listed as inhibitors. actives 22% (n = 640). AID 720576, 2013;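 also: potency is read from the fitted curve at half-maximal effect; 44 h compound exposure; % is scaled to controls: 0 for no effect and ±100 for the full control effect; nearly all actives have a fitted effect of over 55% in size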
Numbers without * were called inactive; i = inactive; ? = inconclusive; / = not tested or not shown; + = active, no number; [ ] = dose if it differs, or a comment. Unless noted, calls follow the shape of the dose curve; as a rule, active = well fitted curve in the direction sought with a large enough effect; inconclusive = small, poorly fitted or top-dose-only effect, or another doubt; inactive = no such curve, though single readings can be large; an effect the other way counts as inactive or inconclusive.

SMILES	Pf growth 48h	AMA1-RON2 inh	HCV inhibitor	SARS PLpro yeast-1	NS1 function inh	Pf growth 96h	SARS PLpro yeast-2	others
C=CCn1c(O)c(N=NC(=O)OC(C)(C)C)c2ccccc21	19%	-14%	1%	11%	-4%	0%	/
C=CC[C@H](CC(=O)NCCO)C(=O)NCCOC(=O)[C@@H](CC=C)Cc1ccc(F)cc1	/	-4%	3%	3%	/	/	/
O=[N+]([O-])c1ccc(S(=O)(=O)Nc2ccc(-c3ccccc3)cc2)cc1	/	-26%	/	/	/	/	/
Oc1ccc(CN2CCN(c3ccccc3)CC2)c2cccnc12	7.4µM*	-1%	7.9µM*	11µM*	6%	-17%	i	HCV confirm=7µM*;HCV cytotox=22µM*
Nc1ccc2oc(-c3ccccc3Cl)nc2c1	83%	-15%	-22%	14µM*	?	32%	i
Cc1cscn1	28%	0%	6%	?	/	31%	i
O=C(CSc1nc(-c2ccco2)cc(C(F)(F)F)n1)Nc1ccccc1C(F)(F)F	18%	3%	?	?	-1%	7.4µM*	i
CCOC(=O)C1=C2SCC(=O)N2C(N)=C(C#N)C1	16%	16%	-12%	?	11%	13%	i
O=C(O)c1cccc(NC(=S)N/N=C/c2ccccn2)c1	149%	-66%	-7%	5µM*	/	?	+
CC(=O)NCCC(=O)Nc1nc(-c2ccc3ccccc3c2)cs1	28%	-6%	4%	?	-1%	3%	i
O=C(NCc1ccc2c3c(cccc13)C(=O)N2)c1cccs1	17%	-3%	10%	0%	-5%	10%	/
C[C@]12CC[C@@H]3c4ccc(O)cc4CC[C@H]3[C@@H]1C[C@@H](O)[C@@H]2O[C@@H]1O[C@H](C(=O)O)[C@@H](O)[C@H](O)[C@H]1O	-11%	8%	-2%[8.37 µM]	?	-1%	2%	i
COc1ccc(N2C(=O)CN(Cc3ccc(OC)c(OC)c3)C2=S)cc1	-9%	-3%	?	-3%	/	?	/
COc1ccc2cc(C3(C)NC(=O)N(CC(=O)NCC(F)(F)F)C3=O)ccc2c1 (stereo unspecified)	-7%	1%	-30%	4%	6%	-1%	/
Cc1sc(NC(=O)c2ccccc2)c(C(=O)NC(C)C)c1C	/	7%	?	?	-2%	-28%	i
Cc1ccc([N+](=O)[O-])cc1NC(=O)C1CCN(S(C)(=O)=O)CC1	58%	11%	4%	?	12%	15%	i
O=C(Nc1sc2c(c1C(=O)NCC(O)CO)CCCC2)c1ccccc1 (stereo unspecified)	/	-29%	-2%	/	/	/	/
COc1cccc(C(=O)Oc2c(CN3CCOCC3)cc(Cl)c3cccnc23)c1	4.7µM*	-74%	4.5µM*	?	-11%	/	i	HCV confirm=?;HCV cytotox=?
Cc1ccc(C(=O)NCc2ccc3c(c2)OCO3)o1	39%	7%	16%	1%	-2%	-13%	/

Screening results (PubChem)
